Experiment [1] in a line: qHTS assay for small molecule agonists of the p53 signaling pathway (AID 651631; calls by dose curve; further: nearly all actives have a fitted effect of over 15% in size). The procedure, abridged: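 p53RE-bla HCT-116 cells; compounds 16 h, 37 °C; LiveBLAzer B/G FRET substrate 2 h RT; fluorescence intensity read-out, qHTS format.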
For orientation: qHTS replaces the single test concentration by a dilution series.

Experiment [2] in a line: qHTS assay for small molecules that induce genotoxicity in human embryonic kidney cells expressing luciferase-tagged ATAD5 (AID 651632). Further: nearly all actives have a fitted effect of over 15% in size. The procedure, abridged: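 A rise in luciferase signal from ATAD5-tagged HEK293T cells marks genetic stress. Cells were exposed to compounds for 16 hr at 37C, 5% CO2, then luciferase was quantified after a 30 min room-temperature incubation with Amplite.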

Experiment [3] can be described thus: qHTS assay for small molecule agonists of the p53 signaling pathway - cell viability (AID 651633; calls by dose curve;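 further: p53RE-bla HCT reporter cells with a stable beta-lactamase p53 reporter; series mostly up to about 83 µM; nearly all actives have a fitted effect of over 30% in size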). The procedure, abridged:
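p53RE-bla cells, seeded at 4,000 per well and rested 5 h at 37 C/5% CO2, received compounds in DMSO for 16 h at 37 C. CellTiter-Glo was then added, and luminescence was read after 30 min at room temperature to gauge cytotoxicity.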

Experiment [4] is described as follows: qHTS assay for small molecules that induce genotoxicity in human embryonic kidney cells expressing luciferase-tagged ATAD5 - cell viability (AID 651634; calls by dose curve; further: nearly all actives have a fitted effect of over 25% in size). The method in brief:
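Cytotoxicity counter-readout: after 15.5 hr compound treatment at 37C, live-cell protease activity in ATAD5-luciferase HEK293T cells measured by CellTiter-Fluor fluorescence, 30 min development at 37C.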

The nature of experiment [5]: qHTS assay for small molecule disruptors of the mitochondrial membrane potential - cell viability (AID 720634; calls by dose curve;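 further: human HepG2 liver cancer cells; series mostly up to about 83 µM; nearly all actives have a fitted effect of over 20% in size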). The method in brief: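 Cytotoxicity was quantified from ATP content by CellTiter-Glo luminescence in the same wells as the MMP dye read-out. HepG2 (2,000 cells/well) were plated overnight and exposed to compounds for 1 hr at 37 C.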
Experiment [6] in a line: qHTS assay for small molecule disruptors of the mitochondrial membrane potential (AID 720635). Further: potency means the concentration at half of the fitted maximal effect. The method in brief:
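HepG2 cells (2,000/well) attached overnight at 37C, then took compound for 1 hr at 37C, 5% CO2. Mito-MPS dye was added for 30 min; fluorescence was read at 490/535 nm (monomers) and 540/590 nm (aggregates).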

A short description of experiment [7]: qHTS assay to test for compound auto fluorescence at 590 nm (red) in HepG2 cells (AID 720674). The method in brief:
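Compound auto-fluorescence is scored relative to Rose Bengal sodium, measured at 540/590 nm in live HepG2 cultures after 1 hr compound contact (37 C, 5% CO2).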

Experiment [8] can be described thus: qHTS assay to test for compound auto fluorescence at 535 nm (green) in HepG2 cells (AID 720675).
Experiment [9] in a line: qHTS assay to test for compound auto fluorescence at 460 nm (blue) in HEK293 cells (AID 720678). The method in brief: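 Blue read-out at excitation 405 nm and emission 460 nm follows overnight compound exposure of HEK293 cells at 37C in 5% CO2. Activity is given as auto fluorescence equivalency to triamterene.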
Experiment [10] in a line: qHTS assay to test for compound auto fluorescence at 590 nm (red) in HEK293 cells (AID 720679). The method in brief: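 Red channel, Ex/Em 540/590nm; signal expressed as equivalency to Rose Bengal sodium. HEK293, 2,000 cells/well, 10% dialyzed FBS; 23 nL compound pinned after 4-5 hr attachment; overnight 37C/5% CO2 before reading.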

Values without a mark were called inactive. Inconclusive results are not listed. Calls of active or inactive are those of the source. Unless noted, the call rests on the fitted dose curve; in most records, active means well fitted curve in the direction sought with a large enough effect in the repeat runs; inconclusive means weak or mixed curves; inactive means no such curve, though single readings can be large; an effect the other way counts as inactive or inconclusive.
On the % scale 0 is the no-effect control and ±100 the full control effect.

As for `O=C1OC(=O)c2ccccc21`, the result in experiment [1], in [2], in experiment [3], in experiment [5], in experiment [7] and in [8] was inactive. In addition, the call in experiment [9] and in experiment [10] was inactive. The Potency entry in experiment [4] and in [6] was “inactive” in each case.
For `C1=C\CC/C=C\CC/1`, the result in experiment [1], in experiment [2], in experiment [3], in experiment [5], in experiment [7] and in experiment [8] was inactive. The result in experiment [9] and in experiment [10] was inactive. Further, the Potency entry in experiment [4] and in experiment [6] was “inactive” throughout.
As for `Cc1ccccc1C(=O)N1CC/C(=N\OS(=O)(=O)O)c2ccc(Cl)cc21`, the call in [1], in experiment [2], in experiment [3], in [5], in experiment [7] and in [8] was inactive. Also, the call in [9] and in [10] was inactive. The Potency entry in [4] and in experiment [6] was “inactive” in each case.
Turning to `CCOC(=O)CCc1ccccc1`, the call in experiment [1], in experiment [2], in [3], in experiment [5], in experiment [7] and in experiment [8] was inactive. Further, the result in [9] and in experiment [10] was inactive. Also, the Potency result in [4] and in experiment [6] was “inactive” each time.
On to `CCCCCCCCCCCCC`, for which the outcome in experiment [1], in [2], in [3], in experiment [5], in [7] and in experiment [8] was inactive. In addition, the outcome in experiment [9] and in experiment [10] was inactive. Besides, the Potency entry in experiment [4] and in experiment [6] was “inactive” throughout.
Take `CC(=O)c1ccc2c(c1)CCCC2`: the outcome in experiment [1], in [2], in [3], in experiment [5], in [7] and in [8] was inactive. Moreover, the result in experiment [9] and in experiment [10] was inactive. Further, the Potency result in experiment [4] and in [6] was “inactive” in each case.
Consider `O=c1[nH]c(=O)c2ccccc2o1`, for which the compound was called inactive in [1], in experiment [2], in experiment [3], in experiment [5], in experiment [7] and in experiment [8]. Besides, the compound was called inactive in experiment [9] and in experiment [10]. The Potency result in experiment [4] and in [6] was “inactive” in each case.
For `CCCCC(C)C(=O)O` (stereo not given), the result in [1], in experiment [2], in [3], in [5], in [7] and in experiment [8] was inactive. Also, the outcome in experiment [9] and in experiment [10] was inactive. Also, the Potency entry in experiment [4] and in [6] was “inactive” throughout.
On to `CNC(=O)NC`, for which the compound was called inactive in [1], in [2], in [3], in [5], in [7] and in [8]. For the same compound, the compound was classed as inactive in experiment [9] and in experiment [10]. Also, the Potency result in experiment [4] and in experiment [6] was “inactive” throughout.
Take `O=c1[nH]c(=O)c2[nH]c(=O)[nH]c2[nH]1`: the outcome in experiment [1], in [2], in experiment [3], in experiment [5], in experiment [7] and in experiment [8] was inactive. Moreover, the compound was classed as inactive in [9] and in experiment [10]. Further, the Potency result in experiment [4] and in [6] was “inactive” in each case.
For the compound `O=C(O)C(=O)Nc1cccc(-c2nn[nH]n2)c1`, the outcome in experiment [1], in experiment [2], in experiment [3], in experiment [5], in [7] and in experiment [8] was inactive. The compound was called inactive in [9] and in experiment [10]. Also, the Potency result in [4] and in experiment [6] was “inactive” each time.
For `COC(=O)CCC(=O)O`, the compound was called inactive in [1], in [2], in [3], in experiment [5], in experiment [7] and in [8]. For the same compound, the compound was called inactive in experiment [9] and in experiment [10]. Also, the Potency entry in experiment [4] and in [6] was “inactive” in each case.
For `C=C[C@@H](C)CCC=C(C)C`, the outcome in [1], in experiment [2], in experiment [3], in experiment [5], in experiment [7] and in experiment [8] was inactive. For the same compound, the compound was classed as inactive in experiment [9] and in experiment [10]. For the same compound, the Potency entry in experiment [4] and in experiment [6] was “inactive” each time.
For the compound `Nc1ccc(S(=O)(=O)Nc2ccccn2)cc1`, the result in [1], in experiment [2], in experiment [3] and in experiment [5] was inactive. For the same compound, the Potency entry in experiment [4] and in experiment [6] was “inactive” in each case. Also, the fluorescence, relative to Rose Bengal in [7] is 0.667% [at 18.6 µM]. Besides, the fluorescence, % of fluorescein control in experiment [8] is -0.201% [at 18.6 µM]. In [9], the fluorescence, % of triamterene is -0.296% [at 18.6 µM]. Besides, the fluorescence, % of fluorescent control in [10] was 0.278% [at 18.6 µM].
For the compound `CCOC(=O)CC#N`, the compound was called inactive in [1], in [2], in experiment [3], in [5], in experiment [7] and in experiment [8]. Moreover, the call in experiment [9] and in experiment [10] was inactive. Besides, the Potency result in experiment [4] and in experiment [6] was “inactive” each time.
Take `Cc1nc(C)nc(N2C[C@@H](C)N(c3ccnc([C@@H](C)O)n3)[C@@H](C)C2)n1`: the compound was called inactive in [1], in experiment [2], in [3], in experiment [5], in [7] and in experiment [8]. Also, the call in [9] and in [10] was inactive. Besides, the Potency result in [4] and in experiment [6] was “inactive” in each case.
For `COc1cc(C=O)ccc1OC(=O)C(C)C`, the result in [1], in experiment [2], in [3], in experiment [5], in experiment [7] and in [8] was inactive. In addition, the compound was called inactive in [9] and in [10]. Moreover, the Potency entry in experiment [4] and in experiment [6] was “inactive” in each case.
Turning to `CCCCCCCCCCCCCCCC(=O)NCCO`, the call in [1], in [2], in experiment [3], in experiment [5], in experiment [7] and in [8] was inactive. The compound was classed as inactive in experiment [9] and in experiment [10]. Further, the Potency entry in experiment [4] and in experiment [6] was “inactive” throughout.
As to `O=C(COCCOCCOCC(=O)Nc1c(I)cc(I)c(C(=O)O)c1I)Nc1c(I)cc(I)c(C(=O)O)c1I`, the outcome in experiment [1], in experiment [2], in [3], in experiment [5], in experiment [7] and in experiment [8] was inactive. For the same compound, the compound was called inactive in experiment [9] and in experiment [10]. Further, the Potency entry in experiment [4] and in experiment [6] was “inactive” in each case.
Consider `Cc1cc(O)c2c(c1)C(=O)c1cccc(O)c1C2=O`, for which the outcome in [1], in experiment [2], in experiment [3], in [5], in experiment [7] and in experiment [8] was inactive. The compound was classed as inactive in [9] and in experiment [10]. Also, the Potency result in [4] was “inactive”. Moreover, in [6], the Potency is 11.9 µM (active).
Turning to `CCC1COC(=O)O1` (stereo not given), the call in [1], in [2], in [3], in [5], in experiment [7] and in experiment [8] was inactive. The call in [9] and in experiment [10] was inactive. The Potency entry in experiment [4] and in experiment [6] was “inactive” each time.
Regarding `O=C1OC(=O)c2cc(Oc3ccc4c(c3)C(=O)OC4=O)ccc21`, the call in experiment [1], in experiment [2], in [3], in experiment [5], in experiment [7] and in [8] was inactive. Besides, the compound was called inactive in [9] and in experiment [10]. Also, the Potency result in experiment [4] and in [6] was “inactive” throughout.
In the case of `CO[Si](CCCS)(OC)OC`, the call in experiment [1], in experiment [2], in [3], in experiment [5], in experiment [7] and in experiment [8] was inactive. In addition, the result in [9] and in [10] was inactive. In addition, the Potency result in [4] and in experiment [6] was “inactive” each time.

The record behind these values is PubChem BioAssay (Tox21).
